In PubChem BioAssay (NCI):
This is part of a sample that, as a whole, favours compounds with a hit. Of some 83,000 tested, about 20% had one in any assay.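 Interpretation: 100, growth as untreated; towards 0, rising growth inhibition; 0, no net growth; 0 to -100, cell death. Compounds scoring below 10 were considered active.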 Values without a mark were called inactive. Active and inactive are the calls of the source.

What was measured:
Experiment in all cases: NCI-60 one-dose screen, 48 h (100 = growth as untreated, 0 = no growth, -100 = all killed)
Settings in all cases: 10 µM unless noted
[1] = tested on: HCT-15 colon
[2] = tested on: HT29 colon
[3] = tested on: SNB-75 CNS
[4] = tested on: SNB-19 CNS
[5] = tested on: U251 CNS
[6] = tested on: PC-3 prostate
[7] = tested on: SK-MEL-5 melanoma
[8] = tested on: UACC-62 melanoma
[9] = tested on: LOX IMVI melanoma
[10] = tested on: SK-MEL-28 melanoma

Structure (SMILES)	growth [1]	growth [2]	growth [3]	growth [4]	growth [5]	growth [6]	growth [7]	growth [8]	growth [9]	growth [10]
COc1cc2c(Nc3ccc(Br)cc3F)ncnc2cc1OCC1CCN(C)CC1	11.6%	5.35% (active)	-59.8% (active)	37.6%	8.98% (active)	39.1%	-66.3% (active)	-45.8% (active)	-45.6% (active)	-79.7% (active)
Cc1ncc(-c2ccnc(Nc3ccc(S(C)(=O)=O)cc3)n2)n1C(C)C	1.34% (active)	-16.6% (active)	-37.9% (active)	7.36% (active)	3.47% (active)	-11.1% (active)	-55.5% (active)	-71.5% (active)	3.16% (active)	-41.8% (active)
CCc1nc2ccc(Cc3ccc(C(=O)NO)cc3)cc2c(=O)n1CCc1ccccc1	-43.2% (active)	-40.8% (active)	-20.8% (active)	-44.9% (active)	-71.4% (active)	-66.5% (active)	-65.6% (active)	-57.7% (active)	-76.2% (active)	-36% (active)
COc1cc2nc(Nc3cccc(Cl)c3)nc(N)c2cc1OC	6.41% (active)	6.72% (active)	94.5%	106%	66.4%	53.9%	64.5%	96.3%	59.8%	83.8%
O=C(NCCO)Nc1ccc(-c2nc(N3CCOCC3)c3cccn3n2)cc1	11.5%	14.4%	-31.9% (active)	18.3%	18.3%	9.72% (active)	-27.6% (active)	-37.7% (active)	4.86% (active)	-7.13% (active)
O=C(NC1CCNCC1)c1[nH]ncc1NC(=O)c1c(Cl)cccc1Cl	72.7%	-26.7% (active)	-40.7% (active)	12.5%	4.47% (active)	5.97% (active)	-12.8% (active)	-41.9% (active)	8.93% (active)	-14.5% (active)
COCCN1CCN(Cc2ccc(-c3n[nH]c4c3C(=O)c3c(NC(=O)NN5CCOCC5)cccc3-4)cc2)CC1	-13.6% (active)	-22.3% (active)	-37.6% (active)	2.99% (active)	1.69% (active)	3.15% (active)	-23.8% (active)	-44.9% (active)	-77.2% (active)	-39.7% (active)
CN1CCC(CNc2ccc3ncc(-c4cccc(OC(F)(F)F)c4)n3n2)CC1	-35.2% (active)	-46.1% (active)	-75.1% (active)	-48.6% (active)	-89.2% (active)	-20.6% (active)	-99.1% (active)	-95% (active)	-83.5% (active)	-86.4% (active)
COc1cc2c(c(OC)c1)C1c3ccccc3NC(=O)N1CC2 (stereo not given)	18%	6.37% (active)	7.13% (active)	44.7%	16.8%	22.6%	15.7%	15.6%	41.3%	49.8%
Cc1cc(N(CCNc2ccnc3cc(Cl)ccc23)Cc2ccc3c(c2)OCO3)nc(N2CCCC2)n1	0.301% (active)	-10.2% (active)	-46.7% (active)	26.5%	-17.6% (active)	36.1%	-96.9% (active)	18.2%	-80.9% (active)	-58.7% (active)
Cc1cc(N(CCNc2ccnc3cc(Cl)ccc23)Cc2cccs2)nc(Cl)n1	1.01% (active)	-21.5% (active)	-84.5% (active)	38.3%	-57.3% (active)	21.1%	-31.2% (active)	13.4%	-74.4% (active)	-43.4% (active)
Cn1ncc(Cl)c1-c1cc(C(=O)N[C@H](CN)Cc2ccc(F)c(F)c2)oc1Cl	6.57% (active)	-11.7% (active)	-86.4% (active)	2.29% (active)	-86.5% (active)	-25% (active)	-96.2% (active)	-78.5% (active)	-88.8% (active)	-77.1% (active)
COc1ccc2c(c1OC)C(=O)O[C@@H]2[C@H]1c2c(c(C#CC#Cc3ccc(F)c(F)c3)c3c(c2OC)OCO3)CCN1C	56.8%	92.3%	89.6%	103%	88.4%	50.8%	66.2%	69.5%	90.9%	96.3%
Cc1cccc(NC(=O)[C@@H]2c3ccccc3C(=O)N(c3ccc(Cl)cc3)[C@H]2c2ccc(Cl)cc2)n1	26.1%	11%	68.5%	67.5%	43.1%	17.1%	33.1%	44.1%	80.3%	69.2%
Cc1cc(Nc2ncnc3ccc(NC4=NC(C)(C)CO4)cc23)ccc1Oc1ccn2ncnc2c1	47.9%	5.46% (active)	39%	44.3%	36.2%	41.3%	19.2%	14.3%	11.2%	12.9%
CCOC(=O)C1=C(C)N=C2Sc3cc(OC(F)(F)F)ccc3N2[C@H]1c1ccccn1	13.7%	39.2%	63.4%	37.9%	23.1%	50.9%	38.5%	28.3%	32.9%	42.4%
CCOc1cc2ncc(C#N)c(Nc3ccc(OCc4ccccn4)c(Cl)c3)c2cc1NC(=O)/C=C/CN(C)C	-0.289% (active)	-54.5% (active)	34.1%	-44.2% (active)	3.18% (active)	9.27% (active)	14.8%	-64.1% (active)	-67.8% (active)	-79.5% (active)
CC#CC(=O)N1CCC[C@H]1c1nc(-c2ccc(C(=O)Nc3ccccn3)cc2)c2c(N)nccn12	87.8%	73.4%	77%	90.6%	83.6%	81.1%	86.6%	77.1%	93.7%	88.3%
O=C(Cc1ccc(/C=C/C(=O)c2ncc[nH]2)cc1)Nc1ccc(Br)cc1	-5.46% (active)	-21% (active)	40.5%	8.45% (active)	-63.5% (active)	17%	54.8%	31%	-65% (active)	73.4%
CN[C@@H]1C[C@H]2O[C@@](C)([C@@H]1OC)n1c3ccccc3c3c4c(c5c6ccccc6n2c5c31)C(=O)N[C@H]4O	-16.8% (active)	-16.7% (active)	-98.9% (active)	-34.4% (active)	-85.3% (active)	4.43% (active)	-98.9% (active)	-63.1% (active)	-85.5% (active)	-61.3% (active)
CCN1CCN(c2nc(C)cc(N(CCNc3ccnc4cc(Cl)ccc34)Cc3ccc4c(c3)OCO4)n2)CC1	-6.94% (active)	-13.4% (active)	9.98% (active)	29.9%	-44.6% (active)	50.7%	-96.6% (active)	44.9%	-74.5% (active)	-72% (active)
CS(=O)(=O)N1CCN(Cc2cc3nc(-c4cccc5[nH]ncc45)nc(N4CCOCC4)c3s2)CC1	19.3%	11.4%	-25.6% (active)	34.9%	34%	18.2%	33.5%	-14.2% (active)	15.5%	10.6%
O=C1NC(=O)/C(=C/c2ccc3nccc(-c4ccncc4)c3c2)S1	-19.5% (active)	-51.4% (active)	-45.9% (active)	-26.6% (active)	-74.6% (active)	-24.5% (active)	-94.7% (active)	-74.2% (active)	-40.8% (active)	-32.6% (active)
CN1CCN(c2ccc(C(=O)Nc3n[nH]c4ccc(Cc5cc(F)cc(F)c5)cc34)c(NC3CCOCC3)c2)CC1	-65.7% (active)	-56.8% (active)	-93.2% (active)	-50.3% (active)	-83.7% (active)	-12.3% (active)	-96.5% (active)	-78.4% (active)	-89.7% (active)	-87% (active)
N#Cc1c(-c2ccc(Cl)cc2)csc1NC(=O)Nc1cccc(C(F)(F)F)c1	11.7%	13%	29.3%	12.1%	6.02% (active)	11.1%	22.4%	12.5%	5.9% (active)	14.3%
O=C(Nc1cn[nH]c1-c1nc2ccc(CN3CCOCC3)cc2[nH]1)NC1CC1	50.2%	16.3%	-42.1% (active)	19.5%	18.6%	38.5%	36.1%	25.1%	1.79% (active)	39.5%
